Hits are enriched below; roughly 7.6% of the tested compounds scored in any of these assays.
ELG1 DNA repair – blocks ELG1-dependent DNA repair in HEK293T cells | Potency, µM (titrated, usually from 46.1 µM), inactives show top-dose activity change, negative = inhibition, actives largely listed as inhibitors | HEK293T ELG1-luciferase reporter, luminescence, 16 h; DNA damage induced by 5-fluorouridine | actives 2.3% (n = 330,000); also: potency is read from the fitted curve at half-maximal effect; % is scaled to controls: 0 for no effect and ±100 for the full control effect; nearly all actives have a fitted effect of over 55% in size
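DMSO vehicle served as the neutral condition. Each well held 2,000 cells given 5-fluorouridine plus compound; after 16 hr at 37 °C/5% CO2, ONE-Glo was added and luciferase measured 30 min later.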
BRCA1 expr act – increases BRCA1 expression | AID 624202 | MCF7-BRCA1-FFLuc reporter, luminescence, 48 h; response scale: scaled: vehicle 0%, 10 µM genistein 100% | Potency, µM (titrated, usually from 46.1 µM), without a hit: at the top dose activation, actives largely listed as activators | actives 1.1% (n = 380,000); also: potency is read from the fitted curve at half-maximal effect; nearly all actives have a fitted effect of over 80% in size
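Luminescence from a BRCA1-driven firefly luciferase in MCF7 cells was read after 48 h compound exposure at 37 C. Data normalized against DMSO and a 10microM genistein activation control, then curve-fitted across the titration.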
Gal4-VP16 FLuc – Gal4-VP16 reporter inhibition counter-screen | Drosophila S2 Gal4-VP16 UAS-luciferase, luminescence, 20 h | Potency, µM (titrated, usually from 53.6 µM), for the others: at the highest dose activity, negative = inhibition, most hits filed as inhibitors | actives 3.5% (n = 310,000) | AID 2546;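 also: Gal4-VP16 expression switched on by copper sulfate through the metallothionein promoter; potency is read from the fitted curve at half-maximal effect; % is scaled to controls: 0 for no effect and ±100 for the full control effect; nearly all actives have a fitted effect of over 50% in size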
RORg inh – ROR gamma (mouse) transcription inhibition | P51450 | Drosophila S2 Gal4-RORgamma UAS-luciferase reporter, 20 h | Potency, µM (highest dose often 53.6 µM), for the others: at the top dose activity change, negative = inhibition, actives largely listed as inhibitors | actives 5.4% (n = 310,000) | AID 2551; also: potency is read from the fitted curve at half-maximal effect; % is scaled to controls: 0 for no effect and ±100 for the full control effect; nearly all actives have a fitted effect of over 60% in size
Target sequence (P51450 whole entry, looked up, the tested form may be a part): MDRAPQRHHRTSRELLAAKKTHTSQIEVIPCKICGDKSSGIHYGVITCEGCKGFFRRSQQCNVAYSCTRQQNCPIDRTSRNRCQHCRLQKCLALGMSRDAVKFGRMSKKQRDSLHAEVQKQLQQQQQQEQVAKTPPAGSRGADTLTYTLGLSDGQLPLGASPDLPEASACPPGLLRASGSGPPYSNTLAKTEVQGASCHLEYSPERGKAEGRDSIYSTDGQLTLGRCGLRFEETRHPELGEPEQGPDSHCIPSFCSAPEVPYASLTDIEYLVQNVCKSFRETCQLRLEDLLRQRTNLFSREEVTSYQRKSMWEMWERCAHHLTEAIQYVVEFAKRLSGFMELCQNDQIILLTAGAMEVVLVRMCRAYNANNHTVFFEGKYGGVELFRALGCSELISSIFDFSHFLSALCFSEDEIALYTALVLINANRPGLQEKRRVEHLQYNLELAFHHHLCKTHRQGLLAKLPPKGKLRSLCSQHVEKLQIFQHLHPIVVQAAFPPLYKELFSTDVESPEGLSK
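Schneider cells (Drosophila), stable Gal4 DBD–ROR gamma + UAS-luc; 1 hr cmpd preincubation; Cu2+ induction 700 uM final; 20 hr ambient; luminescence.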
p53 reactivator – mutant p53 re-activation in reporter cells; actives 0.063% (n = 320,000); AID 504706; Potency, µM (top dose mostly 92.2 µM), for the others: at the top dose activity change, positive = activation, hits mostly activators; H1299 p53-A138V BP100-luciferase reporter, luminescence, 24 h; also: potency is read from the fitted curve at half-maximal effect; % of control where 0% means no effect; nearly all actives have a fitted effect of over 45% in size
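p53-null H1299 cells stably carrying temperature-sensitive p53-A138V and a BP100-luciferase reporter were pinned with compounds (4-point, 1:5 series) and held 24 hrs at 37 deg C. Luminescence was read 10 min after detection reagent.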
Giardia kill – kills Giardia lamblia; AID 540267; Giardia lamblia trophozoite viability; activity change, % at 7.66 µM, hits read low; actives 0.15% (n = 340,000); in the data active = activity change below about -80%; inconclusive = between about -30% and that limit;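 also: parasites exposed to compound for two days anaerobically before the ATP read; % is scaled to controls: 0 for no effect and ±100 for the full control effect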
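Media and compound were dispensed first, then trophozoites at 100 cells/well; plates sat 48 hrs at 37 deg C without oxygen before ATP luminescence reagent was added and read after 15-30 min at room temperature.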
Starred values were filed as active, the others as inactive; ? = inconclusive; nt = no result given; [ ] = remark or other dose. Unless noted, calls follow the shape of the dose curve; as a rule, active = well fitted curve in the direction sought with a large enough effect; inconclusive = small, poorly fitted or top-dose-only effect, or another doubt; inactive = no such curve, though single readings can be large; an effect the other way counts as inactive or inconclusive.

SMILES	ELG1 DNA repair	BRCA1 expr act	Gal4-VP16 FLuc	RORg inh	p53 reactivator	Giardia kill
Fc1ccc(NC(=S)Nc2ccc(F)c(Cl)c2)cc1Cl	?	-43%	-23%	1.8µM*	2%	6
Cc1cc(C)n2[nH]c(=O)c(N=Nc3ccccc3)c2n1	16%	-7%	-4%	5%	-5%	26
O=C(CCCCCN1C(=O)C2C3C=CC(C3)C2C1=O)Nc1nccs1 (stereo not given)	-6%	0%	0%	29%	-1%	0
C[C@H](NC(=O)c1nc[nH]c1C(=O)NCc1ccc(CNC(=O)OC(C)(C)C)cc1)C(=O)OC(C)(C)C	8.2µM*	-29%	-11%	?	1%	21
CC(=O)c1cccc(NC(=O)C=C(C)C)c1	23%	30%	-1%	21%	5%	42
S=c1nc(C2CC2)[nH]c2ccccc12	-7%	-2%	5.6µM*	3.5µM*	7%	-11
CN(C(=O)c1cccs1)C1(C)CCS(=O)(=O)C1 (stereo not given)	6%	16%	-6%	-14%	-7%	-18
O=C1NC[C@H](CCCCN2C[C@H](Cc3ccccc3)N(Cc3ccccc3)C(=O)C2=O)N(CC2CCCCC2)C1=O	nt	-17%	nt	nt	nt	nt
CCOc1ccc(-c2c(C(=O)N/N=C/c3sccc3C)nnn2-c2nonc2N)cc1	0%	-36%	8.9µM*	3.2µM*	-1%	-3
CCOc1cc(-c2cc(-c3ccc(C)cc3)nc(N)c2C#N)ccc1O	16µM*	-90%	-21%	10%	-8%	1
C/C(COc1ccccc1)=N\NC(=O)c1nnn(-c2nonc2N)c1CSc1ccccc1	12%	-17%	-3%	-43%	0%	0
S=C(NCCCCNC(=S)NCc1ccccc1)NCc1ccccc1	-1%	-7%	-16%	?	-1%	1
Cc1ccc(CSc2nnc(SCC(=O)N/N=C/C=C/c3ccco3)s2)cc1	?	-48%	11µM*	7.1µM*	-6%	9
COc1cccc(/C=N/NC(=O)C(=O)NCc2cccnc2)c1O	-6%	-30%	?	11µM*	12%	-10
CCOC(=O)C1CCCN(C(=O)c2ccc(CS(=O)(=O)Cc3ccccc3C)o2)C1 (stereo not given)	?	-19%	0%	-29%	-24%	12
CC(=O)c1ccc(Oc2nc3c(c(=O)n(C)c(=O)n3C)n2C)cc1	-10%	-1%	2%	-4%	4%	13
Cc1ccc(Cc2cnc(NC(=O)C3=NCCN3)s2)cc1	5%	nt	3%	14%	3%	nt
NC(=O)c1oc2ccccc2c1NC(=O)c1ccc([N+](=O)[O-])o1	?	-115%	?	?	-9%	-88*
Oc1cccc(/C=C/c2ccc3cccc(O)c3n2)c1	?	-68%	5µM*	-108%	?	-18
COc1cc(C[C@@H]2C(=O)OC[C@H]2Cc2ccc(OC)c(OC)c2)ccc1O	1%	-3%	nt	nt	-15%	2
Cc1ccc(NC(=O)COC(=O)c2ccc(NC(=O)CC#N)cc2)cc1S(=O)(=O)N1CCOCC1	-27%	-4%	nt	nt	-4%	29
CC(C)(C)c1cc(C(C)(C)C)cc(S(=O)(=O)CCc2ccccn2)c1	4%	-28%	-19%	11µM*	1%	-16
CC(NC(=O)c1ccc([N+](=O)[O-])o1)C12CC3CC(CC(C3)C1)C2 (stereo not given)	6%	-67%	-13%	2.5µM*	-17%	-87*
N#C/C(C(N)=O)=c1/ccc2c(c1)N1C3=C(CCCC3)CC3CCCCC31N=2 (stereo not given)	21µM*	-20%	?	-44%	0%	1
COc1ccc(C(=O)NNC(=O)c2ccc(C)cc2)cc1S(=O)(=O)N1CCCC1	7%	-2%	-14%	-22%	2%	2
SMILES	ELG1 DNA repair	BRCA1 expr act	Gal4-VP16 FLuc	RORg inh	p53 reactivator	Giardia kill
Fc1ccccc1-n1cc(-c2ccccc2)[nH]c1=S	?	-11%	16µM*	2.5µM*	4%	3
O=C(/C=C\Nc1cccc(F)c1)c1cccs1	?	74%	-13%	-40%	?	-17
CCC(C)N(C(=O)COc1ccc(Cl)c2cccnc12)C1CCS(=O)(=O)C1 (stereo not given)	21%	-2%	nt	nt	-4%	-20
CCOc1nc2c(c(=O)n(C)c(=O)n2C)n1Cc1ccccc1Cl	8.2µM*	-77%	1%	41%[10 µM]	1%	4
O=C(Nc1ccccc1Cl)C1C2CCCCC21 (stereo not given)	nt	30%	nt	nt	nt	-5
Cc1ccc(S(=O)(=O)NCc2ccccn2)c(C)c1C	?	3%	-7%	?	-25%	8
CC(=O)N(C)C1=C(O)c2ccccc2C(=O)C1=O	-1%	6%	-13%	5%	-6%	18
Cn1c(SCC(=O)N/N=C/C=C\c2ccco2)nc2ccccc21	0%	0%	?	0.4µM*	0%	-3
Cc1snnc1C(=O)NC(=S)Nc1ccccc1	0%	18%	5.6µM*	4.5µM*	5%	-5
CC(N)COC(=O)C(CCCCN)NC(=O)Cc1c(-c2ccc3ccccc3c2)[nH]c2c1ccc1ccccc12 (stereo not given)	nt	nt	-8%	11%	nt	nt
COc1ccc(S(=O)(=O)N2CCCC(C(=O)NCC3CCCO3)C2)cc1Cl (stereo not given)	5%	-33%	-13%	-6%	-5%	-1
COc1ccc(-n2cnnc2SCC(=O)Nc2cc(S(=O)(=O)N3CCCCC3)ccc2C)cc1	?	-5%	2%	?	-5%	-6
CCN(CC)c1ccc(/C=N/NC(=O)C(O)(c2ccccc2)c2ccccc2)o1	-16%	nt	4µM*	5.6µM*	-24%	nt
Cc1nnc(NC(=O)c2ccc(S(=O)(=O)N3CC(C)OC(C)C3)cc2)o1 (stereo not given)	5%	0%	4µM*	4.5µM*	-11%	-1
CC(=O)NC(CC(=O)Nc1cc(Cl)ccc1-n1cncn1)c1ccccc1 (stereo not given)	16%	-16%	nt	nt	-2%	-11
O=C(Nc1ccc2ccccc2c1)c1ccc(Cl)cc1Cl	?	?	?	7.9µM*	22%	4
CCOC(=O)c1csc(NC(=O)c2cc(OC)c(OC)c(OC)c2)n1	5.8µM*	-34%	-11%	-9%	-34%	-14
c1cc(-c2cnc3cccnn23)c2cccnc2c1	nt	-9%	nt	nt	nt	nt
CCOc1ccc(OCCCC(=O)ON=C(N)c2ccccc2C)cc1	?	2%	nt	nt	13%	8

Source: PubChem
